# Tests used:
# Assay in all cases: DAPPL (digital affinity profiling via proximity ligation, sequencing); 10 mM Tris-HCl pH 7.5, 50 mM NaCl, 1 mM DTT, 4% glycerol, room temperature, 30 min; GST-TFs on glutathione beads, 16-mer random dsDNA library, 0.1% formaldehyde crosslink after washing; high values mean tight binding
# FLI1 = biological target: T1, FLI1 (Homo sapiens, UniProt Q01543 1-452); conditions: protein: recombinant; tags: N-terminal GST; dsDNA, one strand shown
# T1 sequence: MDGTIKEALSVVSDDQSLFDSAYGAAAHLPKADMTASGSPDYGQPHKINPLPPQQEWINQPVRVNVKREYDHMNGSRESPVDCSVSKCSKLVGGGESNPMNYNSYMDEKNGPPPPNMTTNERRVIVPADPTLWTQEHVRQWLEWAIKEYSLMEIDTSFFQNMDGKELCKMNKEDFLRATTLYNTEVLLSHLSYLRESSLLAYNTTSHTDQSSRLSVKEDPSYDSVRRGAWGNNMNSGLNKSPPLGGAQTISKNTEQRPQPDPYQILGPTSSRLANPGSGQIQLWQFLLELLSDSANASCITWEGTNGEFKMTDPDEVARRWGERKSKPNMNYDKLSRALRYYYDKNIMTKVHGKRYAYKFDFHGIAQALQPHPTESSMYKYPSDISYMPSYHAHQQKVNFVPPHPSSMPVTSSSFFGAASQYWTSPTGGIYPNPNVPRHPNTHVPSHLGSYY
# In short: (§1)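 In yeast, human transcription factors were expressed with a GST fusion, then pulled down on glutathione beads and given DNA barcodes. Pooled with a tag-only sample, they were exposed to 200 nmole of a 16-mer random double-stranded DNA library (Tris/NaCl/DTT/glycerol buffer, room temperature, 30 min), washed, crosslinked with 0.1% formaldehyde, proximity-ligated using BsaI/T4 ligase for 1 h at 37 °C, PCR-amplified and read on an Illumina NextSeq500. Each hexamer's frequency of reads for a factor, divided by the matching frequency for the tag-only sample, gives the binding signal.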
# ELK1 = biological target: T2, ELK1 (Homo sapiens, UniProt P19419 1-428); conditions: protein: recombinant; tags: N-terminal GST; dsDNA, one strand shown
# T2 sequence: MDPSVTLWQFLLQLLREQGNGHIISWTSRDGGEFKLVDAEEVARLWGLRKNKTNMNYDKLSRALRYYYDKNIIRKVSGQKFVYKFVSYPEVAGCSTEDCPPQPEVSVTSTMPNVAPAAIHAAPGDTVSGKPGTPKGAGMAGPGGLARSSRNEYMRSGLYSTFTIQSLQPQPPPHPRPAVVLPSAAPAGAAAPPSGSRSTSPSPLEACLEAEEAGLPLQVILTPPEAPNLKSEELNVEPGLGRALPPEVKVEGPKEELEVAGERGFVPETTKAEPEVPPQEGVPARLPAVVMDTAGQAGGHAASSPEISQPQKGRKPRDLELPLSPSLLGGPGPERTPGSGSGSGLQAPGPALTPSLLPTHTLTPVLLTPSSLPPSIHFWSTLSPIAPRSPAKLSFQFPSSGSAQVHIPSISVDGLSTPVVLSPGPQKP
# In short: as §1
# GABPA = biological target: T3, GABPA (Homo sapiens, UniProt Q06546 1-454); conditions: protein: recombinant; tags: N-terminal GST; dsDNA, one strand shown
# T3 sequence: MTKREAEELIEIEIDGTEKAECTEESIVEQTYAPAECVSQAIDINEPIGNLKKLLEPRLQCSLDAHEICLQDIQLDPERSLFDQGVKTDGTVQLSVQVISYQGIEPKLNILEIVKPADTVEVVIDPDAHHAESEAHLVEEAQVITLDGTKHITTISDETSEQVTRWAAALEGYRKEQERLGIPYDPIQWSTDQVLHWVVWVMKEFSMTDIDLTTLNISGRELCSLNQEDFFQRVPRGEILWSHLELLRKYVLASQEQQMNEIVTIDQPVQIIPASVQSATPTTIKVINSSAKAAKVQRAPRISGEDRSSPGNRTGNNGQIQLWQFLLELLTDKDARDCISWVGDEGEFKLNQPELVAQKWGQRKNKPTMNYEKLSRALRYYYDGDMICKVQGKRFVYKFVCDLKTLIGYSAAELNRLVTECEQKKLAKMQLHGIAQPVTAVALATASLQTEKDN
# In short: as §1
# ERG = biological target: T4, ERG (Homo sapiens, UniProt P11308 1-479); conditions: protein: recombinant; tags: N-terminal GST; dsDNA, one strand shown
# T4 sequence: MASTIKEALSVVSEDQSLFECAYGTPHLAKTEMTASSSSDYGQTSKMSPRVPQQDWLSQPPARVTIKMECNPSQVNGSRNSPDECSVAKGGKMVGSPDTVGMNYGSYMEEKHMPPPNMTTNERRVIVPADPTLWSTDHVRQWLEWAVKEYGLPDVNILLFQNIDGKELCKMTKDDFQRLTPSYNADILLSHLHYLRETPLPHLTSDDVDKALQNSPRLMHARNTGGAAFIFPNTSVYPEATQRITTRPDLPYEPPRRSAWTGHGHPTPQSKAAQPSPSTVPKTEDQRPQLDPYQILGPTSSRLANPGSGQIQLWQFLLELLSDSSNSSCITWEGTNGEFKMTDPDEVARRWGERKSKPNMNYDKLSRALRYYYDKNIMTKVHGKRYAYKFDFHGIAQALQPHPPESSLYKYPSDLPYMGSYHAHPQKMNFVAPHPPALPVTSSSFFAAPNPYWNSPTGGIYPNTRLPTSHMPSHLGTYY
# In short: as §1
# ELF1 = ELF1 (Homo sapiens, UniProt P32519 1-619); conditions: protein: recombinant; tags: N-terminal GST; dsDNA, one strand shown
# In short: as §1
# EHF = biological target: T5, EHF (Homo sapiens, UniProt Q9NZC4 1-300); conditions: protein: recombinant; tags: N-terminal GST; dsDNA, one strand shown
# T5 sequence: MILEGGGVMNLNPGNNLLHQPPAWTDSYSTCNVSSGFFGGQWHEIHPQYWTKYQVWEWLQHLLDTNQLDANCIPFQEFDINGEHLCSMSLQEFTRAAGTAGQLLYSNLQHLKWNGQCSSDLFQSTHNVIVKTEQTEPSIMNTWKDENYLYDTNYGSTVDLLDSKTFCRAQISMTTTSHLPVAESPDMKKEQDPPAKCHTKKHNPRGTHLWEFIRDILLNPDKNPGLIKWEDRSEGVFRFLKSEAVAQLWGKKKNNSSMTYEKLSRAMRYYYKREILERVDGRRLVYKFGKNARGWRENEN
# In short: as §1
# SPI1 = SPI1 (Homo sapiens, UniProt P17947 1-270); conditions: protein: recombinant; tags: N-terminal GST; dsDNA, one strand shown
# In short: as §1
# SPIB = SPIB (Homo sapiens, UniProt Q01892 1-262); conditions: protein: recombinant; tags: N-terminal GST; dsDNA, one strand shown
# In short: as §1
# ELK3 = biological target: T6, ELK3 (Homo sapiens, UniProt P41970 1-407); conditions: protein: recombinant; tags: N-terminal GST; dsDNA, one strand shown
# T6 sequence: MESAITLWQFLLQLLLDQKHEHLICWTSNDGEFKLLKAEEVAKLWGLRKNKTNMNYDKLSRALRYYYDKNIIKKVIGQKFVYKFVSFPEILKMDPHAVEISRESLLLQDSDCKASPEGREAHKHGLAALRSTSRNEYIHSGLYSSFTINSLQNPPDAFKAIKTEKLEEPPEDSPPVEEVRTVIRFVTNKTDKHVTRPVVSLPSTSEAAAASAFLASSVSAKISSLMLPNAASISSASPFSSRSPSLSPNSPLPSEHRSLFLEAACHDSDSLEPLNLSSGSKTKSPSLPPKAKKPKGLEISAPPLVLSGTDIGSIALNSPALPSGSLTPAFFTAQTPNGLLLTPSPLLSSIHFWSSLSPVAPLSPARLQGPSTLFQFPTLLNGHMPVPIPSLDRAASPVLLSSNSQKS
# In short: as §1
# FEV = biological target: T7, FEV (Homo sapiens, UniProt Q99581 1-238); conditions: protein: recombinant; tags: N-terminal GST; dsDNA, one strand shown
# T7 sequence: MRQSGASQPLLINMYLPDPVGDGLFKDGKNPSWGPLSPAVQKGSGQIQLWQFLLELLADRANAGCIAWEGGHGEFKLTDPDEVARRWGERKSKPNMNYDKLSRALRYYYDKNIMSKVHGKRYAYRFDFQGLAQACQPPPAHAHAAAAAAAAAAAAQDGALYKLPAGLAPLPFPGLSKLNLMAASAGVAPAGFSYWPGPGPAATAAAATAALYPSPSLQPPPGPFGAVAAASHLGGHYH
# In short: as §1
# ETV5 = ETV5 (Homo sapiens, UniProt P41161 1-510); conditions: protein: recombinant; tags: N-terminal GST; dsDNA, one strand shown
# In short: as §1
# HSF1 = HSF1 (Homo sapiens, UniProt Q00613 1-529); conditions: protein: recombinant; tags: N-terminal GST; chain copies: 3; dsDNA, one strand shown
# In short: as §1
# SPIC = biological target: T8, SPIC (Homo sapiens, UniProt Q8N5J4 1-248); conditions: protein: recombinant; tags: N-terminal GST; dsDNA, one strand shown
# T8 sequence: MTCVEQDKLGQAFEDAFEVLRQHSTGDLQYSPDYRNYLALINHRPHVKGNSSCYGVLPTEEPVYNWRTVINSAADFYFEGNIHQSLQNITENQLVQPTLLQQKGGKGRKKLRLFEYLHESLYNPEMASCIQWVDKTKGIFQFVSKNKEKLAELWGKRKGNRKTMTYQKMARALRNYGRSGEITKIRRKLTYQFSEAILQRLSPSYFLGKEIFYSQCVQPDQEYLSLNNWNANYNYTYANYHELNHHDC
# In short: as §1
# ELF4 = ELF4 (Homo sapiens, UniProt Q99607 1-663); conditions: protein: recombinant; tags: N-terminal GST; dsDNA, one strand shown
# In short: as §1
# ELK4 = biological target: T9, ELK4 (Homo sapiens, UniProt P28324-2 1-405); conditions: protein: recombinant; tags: N-terminal GST; dsDNA, one strand shown
# T9 sequence: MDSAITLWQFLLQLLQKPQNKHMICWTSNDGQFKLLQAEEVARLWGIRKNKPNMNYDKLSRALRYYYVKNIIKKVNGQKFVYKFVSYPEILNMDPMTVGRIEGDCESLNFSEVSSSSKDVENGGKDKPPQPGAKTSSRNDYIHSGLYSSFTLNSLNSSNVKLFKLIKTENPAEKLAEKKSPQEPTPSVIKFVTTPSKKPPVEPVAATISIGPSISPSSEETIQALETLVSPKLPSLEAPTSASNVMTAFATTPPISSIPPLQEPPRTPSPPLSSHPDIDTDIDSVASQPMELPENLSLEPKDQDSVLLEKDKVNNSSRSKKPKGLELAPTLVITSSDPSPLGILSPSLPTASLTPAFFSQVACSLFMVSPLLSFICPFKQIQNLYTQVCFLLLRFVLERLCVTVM
# In short: as §1
# ETV2 = biological target: T10, ETV2 (Homo sapiens, UniProt O00321 1-342); conditions: protein: recombinant; tags: N-terminal GST; dsDNA, one strand shown
# T10 sequence: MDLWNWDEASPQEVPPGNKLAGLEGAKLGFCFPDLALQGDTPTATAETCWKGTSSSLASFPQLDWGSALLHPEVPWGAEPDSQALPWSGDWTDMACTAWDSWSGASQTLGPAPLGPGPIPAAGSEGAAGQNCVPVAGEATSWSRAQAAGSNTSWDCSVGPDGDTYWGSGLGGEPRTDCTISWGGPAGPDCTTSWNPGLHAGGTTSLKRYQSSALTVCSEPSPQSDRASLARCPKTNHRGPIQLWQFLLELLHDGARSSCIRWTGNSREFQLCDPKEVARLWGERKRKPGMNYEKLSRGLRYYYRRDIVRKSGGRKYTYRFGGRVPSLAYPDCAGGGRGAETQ
# In short: as §1
# ELF3 = biological target: T11, ELF3 (Homo sapiens, UniProt P78545 1-371); conditions: protein: recombinant; tags: N-terminal GST; dsDNA, one strand shown
# T11 sequence: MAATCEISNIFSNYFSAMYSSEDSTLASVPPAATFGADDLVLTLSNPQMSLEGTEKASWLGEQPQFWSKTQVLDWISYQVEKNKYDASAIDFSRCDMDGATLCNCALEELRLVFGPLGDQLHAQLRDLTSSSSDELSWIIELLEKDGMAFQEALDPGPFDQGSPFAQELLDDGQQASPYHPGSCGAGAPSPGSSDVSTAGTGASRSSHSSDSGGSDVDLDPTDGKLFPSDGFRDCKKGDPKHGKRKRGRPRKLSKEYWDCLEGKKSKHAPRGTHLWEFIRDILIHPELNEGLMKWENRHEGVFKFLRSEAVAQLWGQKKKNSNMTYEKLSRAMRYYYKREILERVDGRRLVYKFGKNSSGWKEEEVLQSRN
# In short: as §1
# ETV1 = ETV1 (Homo sapiens, UniProt P50549 1-477); conditions: protein: recombinant; tags: N-terminal GST; dsDNA, one strand shown
# In short: as §1
# Sequence of ETV5 (P41161 whole entry): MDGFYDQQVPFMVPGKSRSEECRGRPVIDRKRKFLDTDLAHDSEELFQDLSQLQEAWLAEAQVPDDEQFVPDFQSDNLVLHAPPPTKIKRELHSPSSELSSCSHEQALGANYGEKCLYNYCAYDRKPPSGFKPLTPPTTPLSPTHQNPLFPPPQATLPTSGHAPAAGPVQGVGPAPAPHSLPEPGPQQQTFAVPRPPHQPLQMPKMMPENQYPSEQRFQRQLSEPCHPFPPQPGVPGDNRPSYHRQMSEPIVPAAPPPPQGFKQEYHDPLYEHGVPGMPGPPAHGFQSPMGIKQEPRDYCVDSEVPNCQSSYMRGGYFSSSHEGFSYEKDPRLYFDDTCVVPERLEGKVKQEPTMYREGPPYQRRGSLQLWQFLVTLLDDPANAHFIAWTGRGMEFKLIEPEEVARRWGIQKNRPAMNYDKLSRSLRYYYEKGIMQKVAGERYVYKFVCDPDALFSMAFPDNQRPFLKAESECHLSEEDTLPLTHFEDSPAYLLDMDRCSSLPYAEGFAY
# Sequence of ELF4 (Q99607 whole entry): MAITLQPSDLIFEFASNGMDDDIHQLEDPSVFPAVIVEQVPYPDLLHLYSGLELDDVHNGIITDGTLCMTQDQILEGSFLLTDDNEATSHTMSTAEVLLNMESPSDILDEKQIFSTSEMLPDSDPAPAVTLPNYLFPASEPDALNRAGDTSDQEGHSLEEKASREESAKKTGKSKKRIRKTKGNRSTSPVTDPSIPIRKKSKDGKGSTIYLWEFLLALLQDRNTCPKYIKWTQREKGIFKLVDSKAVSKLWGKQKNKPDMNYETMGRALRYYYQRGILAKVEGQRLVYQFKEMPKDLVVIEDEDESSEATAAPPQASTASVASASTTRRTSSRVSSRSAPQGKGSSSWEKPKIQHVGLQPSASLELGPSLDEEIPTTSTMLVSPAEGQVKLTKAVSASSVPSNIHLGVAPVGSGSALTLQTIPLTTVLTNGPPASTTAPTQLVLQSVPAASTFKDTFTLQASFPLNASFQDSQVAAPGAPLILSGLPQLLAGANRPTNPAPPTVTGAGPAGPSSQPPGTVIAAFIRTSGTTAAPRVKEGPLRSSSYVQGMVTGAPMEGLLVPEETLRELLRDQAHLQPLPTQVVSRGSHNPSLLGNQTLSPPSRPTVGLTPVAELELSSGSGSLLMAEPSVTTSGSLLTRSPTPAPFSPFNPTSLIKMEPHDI
# Sequence of SPIB (Q01892 whole entry): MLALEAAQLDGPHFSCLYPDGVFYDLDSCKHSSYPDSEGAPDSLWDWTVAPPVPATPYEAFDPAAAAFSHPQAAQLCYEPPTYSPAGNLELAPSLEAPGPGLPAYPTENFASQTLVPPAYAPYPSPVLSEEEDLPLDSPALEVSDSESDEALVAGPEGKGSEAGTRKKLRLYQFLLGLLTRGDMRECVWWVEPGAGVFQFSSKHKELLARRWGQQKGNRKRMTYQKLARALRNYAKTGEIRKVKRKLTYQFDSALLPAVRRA
# Sequence of ETV1 (P50549 whole entry): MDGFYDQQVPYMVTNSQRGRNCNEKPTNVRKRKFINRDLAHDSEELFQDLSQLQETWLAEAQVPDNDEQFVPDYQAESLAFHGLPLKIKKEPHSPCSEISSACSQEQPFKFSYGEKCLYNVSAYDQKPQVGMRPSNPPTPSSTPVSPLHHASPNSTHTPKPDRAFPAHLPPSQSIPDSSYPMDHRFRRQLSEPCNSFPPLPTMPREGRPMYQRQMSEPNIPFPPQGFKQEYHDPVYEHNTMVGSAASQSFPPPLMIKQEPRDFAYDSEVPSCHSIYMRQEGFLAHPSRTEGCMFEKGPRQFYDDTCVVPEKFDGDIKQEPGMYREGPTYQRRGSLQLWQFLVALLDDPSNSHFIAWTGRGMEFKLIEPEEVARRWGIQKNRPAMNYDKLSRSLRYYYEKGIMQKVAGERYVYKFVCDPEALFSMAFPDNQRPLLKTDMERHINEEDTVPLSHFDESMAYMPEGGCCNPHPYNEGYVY
# Sequence of ELF1 (P32519 whole entry): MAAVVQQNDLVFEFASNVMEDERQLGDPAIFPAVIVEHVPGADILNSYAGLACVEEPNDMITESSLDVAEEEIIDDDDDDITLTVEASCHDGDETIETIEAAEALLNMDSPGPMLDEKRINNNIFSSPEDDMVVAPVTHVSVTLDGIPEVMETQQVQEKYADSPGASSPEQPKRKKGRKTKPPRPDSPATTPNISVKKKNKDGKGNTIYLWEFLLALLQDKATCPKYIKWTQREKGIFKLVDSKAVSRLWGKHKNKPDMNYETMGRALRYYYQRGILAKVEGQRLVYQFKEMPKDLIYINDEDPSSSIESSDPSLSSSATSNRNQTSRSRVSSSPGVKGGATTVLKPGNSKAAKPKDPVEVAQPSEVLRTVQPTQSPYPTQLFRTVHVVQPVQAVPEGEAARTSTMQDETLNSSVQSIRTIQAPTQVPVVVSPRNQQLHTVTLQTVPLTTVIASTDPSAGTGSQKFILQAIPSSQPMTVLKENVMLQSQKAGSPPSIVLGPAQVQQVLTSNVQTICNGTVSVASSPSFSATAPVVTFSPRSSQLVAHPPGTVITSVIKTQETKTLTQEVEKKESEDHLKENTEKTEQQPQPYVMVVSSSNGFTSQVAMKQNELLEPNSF
# Sequence of HSF1 (Q00613 whole entry): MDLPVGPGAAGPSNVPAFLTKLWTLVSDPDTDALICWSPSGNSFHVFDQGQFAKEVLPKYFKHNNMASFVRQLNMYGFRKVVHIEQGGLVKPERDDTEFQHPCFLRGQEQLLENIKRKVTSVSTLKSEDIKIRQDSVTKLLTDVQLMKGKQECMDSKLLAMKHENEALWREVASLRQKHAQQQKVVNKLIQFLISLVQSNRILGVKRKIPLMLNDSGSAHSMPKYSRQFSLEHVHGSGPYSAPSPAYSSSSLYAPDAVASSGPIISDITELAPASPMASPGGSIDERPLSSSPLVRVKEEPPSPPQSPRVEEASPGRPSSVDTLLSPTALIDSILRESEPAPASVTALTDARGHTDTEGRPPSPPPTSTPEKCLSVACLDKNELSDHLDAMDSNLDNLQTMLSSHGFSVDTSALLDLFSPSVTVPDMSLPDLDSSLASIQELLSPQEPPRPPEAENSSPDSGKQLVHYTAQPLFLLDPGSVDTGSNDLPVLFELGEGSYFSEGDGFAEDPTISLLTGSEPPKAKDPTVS
sequence,measurement,setting,value
AGTTCC,binding signal,FLI1,"2.16 fold enrichment (6-mer frequency, TF over GST control)"
same,binding signal,ELK1,"2.17 fold enrichment (6-mer frequency, TF over GST control)"
same,binding signal,GABPA,"1.9 fold enrichment (6-mer frequency, TF over GST control)"
same,binding signal,ERG,"2.2 fold enrichment (6-mer frequency, TF over GST control)"
same,binding signal,ELF1,"1.95 fold enrichment (6-mer frequency, TF over GST control)"
same,binding signal,EHF,"2.11 fold enrichment (6-mer frequency, TF over GST control)"
same,binding signal,SPI1,"2.62 fold enrichment (6-mer frequency, TF over GST control)"
same,binding signal,SPIB,"2.36 fold enrichment (6-mer frequency, TF over GST control)"
same,binding signal,ELK3,"1.99 fold enrichment (6-mer frequency, TF over GST control)"
same,binding signal,FEV,"1.96 fold enrichment (6-mer frequency, TF over GST control)"
same,binding signal,ETV5,"2.29 fold enrichment (6-mer frequency, TF over GST control)"
same,binding signal,HSF1,"1.34 fold enrichment (6-mer frequency, TF over GST control)"
same,binding signal,SPIC,"2.42 fold enrichment (6-mer frequency, TF over GST control)"
same,binding signal,ELF4,"1.97 fold enrichment (6-mer frequency, TF over GST control)"
same,binding signal,ELK4,"1.98 fold enrichment (6-mer frequency, TF over GST control)"
same,binding signal,ETV2,"1.88 fold enrichment (6-mer frequency, TF over GST control)"
same,binding signal,ELF3,"2.05 fold enrichment (6-mer frequency, TF over GST control)"
same,binding signal,ETV1,"2.21 fold enrichment (6-mer frequency, TF over GST control)"

# — PMC7862700, “An all-to-all approach to the identification of sequence-specific readers for epigenetic DNA modifications on cytosine”
